Common to all, as to parameters: scale not given: direction of the effect not stated beside the values
In assay [1] the target is Protein translocase subunit SecA (Escherichia coli (strain K12)) (UniProt P10408). The experiment in a line: Assay to Identify E. coli SecA ATPase Inhibitors. Format: functional. The note with it: 30 µM.
The target in assay [2] is T1, Ubiquitin-activating enzyme e1, putative (Leishmania donovani (strain BPK282A1)) (UniProt E9BSI1).
T1 sequence (whole entry): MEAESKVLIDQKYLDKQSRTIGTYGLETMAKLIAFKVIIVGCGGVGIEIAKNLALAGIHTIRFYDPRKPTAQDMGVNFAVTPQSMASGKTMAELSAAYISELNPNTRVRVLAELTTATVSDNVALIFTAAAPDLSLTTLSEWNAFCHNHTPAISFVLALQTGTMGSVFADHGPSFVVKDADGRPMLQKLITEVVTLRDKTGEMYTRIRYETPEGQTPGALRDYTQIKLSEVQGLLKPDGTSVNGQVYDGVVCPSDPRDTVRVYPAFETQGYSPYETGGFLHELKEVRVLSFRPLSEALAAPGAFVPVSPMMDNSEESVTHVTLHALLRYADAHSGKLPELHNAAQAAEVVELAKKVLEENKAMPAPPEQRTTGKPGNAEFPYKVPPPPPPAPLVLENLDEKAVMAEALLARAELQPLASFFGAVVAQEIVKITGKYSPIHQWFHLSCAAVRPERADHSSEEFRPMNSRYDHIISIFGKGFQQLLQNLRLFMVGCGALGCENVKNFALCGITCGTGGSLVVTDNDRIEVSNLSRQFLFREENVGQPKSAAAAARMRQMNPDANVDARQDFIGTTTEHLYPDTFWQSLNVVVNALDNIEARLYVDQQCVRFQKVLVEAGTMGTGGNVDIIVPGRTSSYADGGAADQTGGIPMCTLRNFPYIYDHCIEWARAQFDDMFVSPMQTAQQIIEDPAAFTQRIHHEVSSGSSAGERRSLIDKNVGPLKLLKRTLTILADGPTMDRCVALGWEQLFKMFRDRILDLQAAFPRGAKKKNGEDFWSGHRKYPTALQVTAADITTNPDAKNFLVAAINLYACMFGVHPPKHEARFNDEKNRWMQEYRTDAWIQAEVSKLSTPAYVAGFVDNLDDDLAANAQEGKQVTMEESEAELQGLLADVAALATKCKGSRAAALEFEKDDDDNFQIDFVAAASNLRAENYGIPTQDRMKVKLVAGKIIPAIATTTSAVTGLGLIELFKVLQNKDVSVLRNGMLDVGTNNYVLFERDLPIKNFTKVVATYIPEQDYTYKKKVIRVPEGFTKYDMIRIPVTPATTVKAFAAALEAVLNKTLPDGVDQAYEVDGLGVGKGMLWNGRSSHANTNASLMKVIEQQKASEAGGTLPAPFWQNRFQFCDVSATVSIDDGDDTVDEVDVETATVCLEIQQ
Briefly: Leishmania donovani Ubiquitin Activating Enzyme (LdE1). Format: functional. To be noted: 30 µM.

Assay [3] has as its target AMP-activated protein kinase, AMPK (Homo sapiens) (UniProt P54646+O43741+P54619+Q9UGJ0+Q9Y478+Q13131+Q9UGI9). The experiment in a line: AMP-dependent Kinase enzyme assay. An in vitro enzyme assay that detects ADP turnover that is directly proportional to AMPK activity. This uses naive AMPK that is activated during the assay with MK-8722. Format: functional. To be noted: 30 µM.

Assay [4] deals with Sialic acid-binding Ig-like lectin 9 (Homo sapiens) (UniProt Q9Y336). Briefly: Hs-Siglec9 ALPHAscreen SOP 20170721. To be noted: 10 µM.
Chain of Sialic acid-binding Ig-like lectin 9 (Homo sapiens) (Q9Y336 whole entry): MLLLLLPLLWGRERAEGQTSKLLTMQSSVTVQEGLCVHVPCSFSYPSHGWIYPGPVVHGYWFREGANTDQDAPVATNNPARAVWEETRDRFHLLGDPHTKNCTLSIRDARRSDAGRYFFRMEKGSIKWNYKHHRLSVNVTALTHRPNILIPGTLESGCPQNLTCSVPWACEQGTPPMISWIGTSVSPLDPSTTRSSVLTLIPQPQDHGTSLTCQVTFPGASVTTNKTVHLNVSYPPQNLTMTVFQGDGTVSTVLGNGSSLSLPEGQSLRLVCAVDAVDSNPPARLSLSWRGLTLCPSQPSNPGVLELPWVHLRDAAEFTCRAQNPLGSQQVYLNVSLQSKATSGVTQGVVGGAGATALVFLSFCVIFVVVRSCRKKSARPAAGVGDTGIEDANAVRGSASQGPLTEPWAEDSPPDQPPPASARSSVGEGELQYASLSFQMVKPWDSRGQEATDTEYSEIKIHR
For another assay, the system named is Trypanosoma cruzi. Briefly: Trypanosoma cruzi phosphomannomutase and mannose-1-phosphate guanylyltransferase assay. Format: functional. To be noted: 10 µM.
In assay [5] the target is T2, Arginase-2, mitochondrial (Homo sapiens) (UniProt P78540).
T2 sequence (whole entry): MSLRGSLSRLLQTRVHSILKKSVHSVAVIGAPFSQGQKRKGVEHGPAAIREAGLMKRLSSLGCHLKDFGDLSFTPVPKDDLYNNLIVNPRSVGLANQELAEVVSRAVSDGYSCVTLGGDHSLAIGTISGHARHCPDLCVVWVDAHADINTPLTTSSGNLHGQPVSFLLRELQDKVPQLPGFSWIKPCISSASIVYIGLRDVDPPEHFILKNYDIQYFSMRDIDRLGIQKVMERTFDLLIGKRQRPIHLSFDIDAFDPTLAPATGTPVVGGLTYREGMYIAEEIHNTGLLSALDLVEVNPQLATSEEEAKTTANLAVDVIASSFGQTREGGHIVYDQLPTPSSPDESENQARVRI
The experiment in a line: in vitro enzyme assay to detect the production of urea directly proportional to the activity of Arginase II. Further: in the data most compounds retested in dose-response had high values. Format: functional. The note with it: 33.3 µM.

Assay [6] has as its target T3, Proteasome subunit beta (Trypanosoma cruzi) (UniProt O96673).
T3 sequence (whole entry): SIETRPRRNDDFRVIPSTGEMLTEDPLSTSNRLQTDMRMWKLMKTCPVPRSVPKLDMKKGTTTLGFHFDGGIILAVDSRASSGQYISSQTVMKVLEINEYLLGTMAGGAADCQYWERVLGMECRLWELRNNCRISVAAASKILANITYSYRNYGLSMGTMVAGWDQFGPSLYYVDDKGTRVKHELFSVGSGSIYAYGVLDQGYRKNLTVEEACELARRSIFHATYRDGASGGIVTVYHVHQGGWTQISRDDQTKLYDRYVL
Briefly: Trypanosoma cruzi proteasome chymotrypsin-like activity (TcProtChymo) assay. Further: in the data most compounds retested in dose-response had high values. Format: functional. To be noted: 9.37 µM.

For another assay, the species on record is Homo sapiens. Briefly: To identify inhibition of the IFN signalling (Jak-Stat) pathway via expression of an eGFP reporter gene under the control of an IFN-stimulated response element (ISRE) containing MxA promoter. The note with it: 30 µM. Format: functional. A general note: Reporter assays use an easily measured gene product as a stand-in for the process of interest.

Assay [7] has as its target T4, Tyrosyl-tRNA synthetase, putative (Trypanosoma cruzi (strain CL Brener)) (UniProt Q4DSP6).
T4 sequence (whole entry): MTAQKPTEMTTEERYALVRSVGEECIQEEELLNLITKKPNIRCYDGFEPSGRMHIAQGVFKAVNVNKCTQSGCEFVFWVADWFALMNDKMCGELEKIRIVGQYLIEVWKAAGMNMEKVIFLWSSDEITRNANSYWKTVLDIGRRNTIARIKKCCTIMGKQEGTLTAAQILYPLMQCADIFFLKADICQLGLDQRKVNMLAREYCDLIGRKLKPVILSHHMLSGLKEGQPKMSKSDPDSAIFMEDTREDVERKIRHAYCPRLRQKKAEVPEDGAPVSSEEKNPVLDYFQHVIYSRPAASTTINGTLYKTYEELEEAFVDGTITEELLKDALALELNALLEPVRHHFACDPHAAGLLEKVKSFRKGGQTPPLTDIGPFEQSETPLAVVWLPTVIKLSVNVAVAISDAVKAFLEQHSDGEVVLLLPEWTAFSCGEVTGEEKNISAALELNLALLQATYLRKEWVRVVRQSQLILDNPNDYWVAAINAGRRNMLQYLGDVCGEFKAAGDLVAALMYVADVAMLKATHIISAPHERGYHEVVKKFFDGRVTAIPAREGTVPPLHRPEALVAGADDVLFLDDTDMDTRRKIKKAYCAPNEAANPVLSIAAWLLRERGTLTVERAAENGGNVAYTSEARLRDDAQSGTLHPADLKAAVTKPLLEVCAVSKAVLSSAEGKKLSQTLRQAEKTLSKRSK
The experiment in a line: Trypanosoma cruzi tyrosyl tRNA synthetase (TcYRS) _High Tyrosine SOP. Further: in the data most compounds retested in dose-response had high values. The note with it: 30 µM. Format: functional.

The target of assay [8] is T4, Tyrosyl-tRNA synthetase, putative (Trypanosoma cruzi (strain CL Brener)). The experiment in a line: Trypanosoma cruzi tyrosyl tRNA synthetase (TcYRS) SOP. Format: functional. To be noted: 30 µM.
Assay [9] concerns the target Chromo domain-containing protein 1 (Saccharomyces cerevisiae (strain ATCC 204508 / S288c) (Baker's yeast)) (UniProt P32657). The experiment in a line: ScCHD-1 Enzyme Inhibition Assay. Further: in the data most compounds retested in dose-response had high values. Format: functional. The note with it: 30 µM.

For some assays here: Potency and affinity values are given separately.

Chain of Protein translocase subunit SecA (Escherichia coli (strain K12)) (P10408 whole entry): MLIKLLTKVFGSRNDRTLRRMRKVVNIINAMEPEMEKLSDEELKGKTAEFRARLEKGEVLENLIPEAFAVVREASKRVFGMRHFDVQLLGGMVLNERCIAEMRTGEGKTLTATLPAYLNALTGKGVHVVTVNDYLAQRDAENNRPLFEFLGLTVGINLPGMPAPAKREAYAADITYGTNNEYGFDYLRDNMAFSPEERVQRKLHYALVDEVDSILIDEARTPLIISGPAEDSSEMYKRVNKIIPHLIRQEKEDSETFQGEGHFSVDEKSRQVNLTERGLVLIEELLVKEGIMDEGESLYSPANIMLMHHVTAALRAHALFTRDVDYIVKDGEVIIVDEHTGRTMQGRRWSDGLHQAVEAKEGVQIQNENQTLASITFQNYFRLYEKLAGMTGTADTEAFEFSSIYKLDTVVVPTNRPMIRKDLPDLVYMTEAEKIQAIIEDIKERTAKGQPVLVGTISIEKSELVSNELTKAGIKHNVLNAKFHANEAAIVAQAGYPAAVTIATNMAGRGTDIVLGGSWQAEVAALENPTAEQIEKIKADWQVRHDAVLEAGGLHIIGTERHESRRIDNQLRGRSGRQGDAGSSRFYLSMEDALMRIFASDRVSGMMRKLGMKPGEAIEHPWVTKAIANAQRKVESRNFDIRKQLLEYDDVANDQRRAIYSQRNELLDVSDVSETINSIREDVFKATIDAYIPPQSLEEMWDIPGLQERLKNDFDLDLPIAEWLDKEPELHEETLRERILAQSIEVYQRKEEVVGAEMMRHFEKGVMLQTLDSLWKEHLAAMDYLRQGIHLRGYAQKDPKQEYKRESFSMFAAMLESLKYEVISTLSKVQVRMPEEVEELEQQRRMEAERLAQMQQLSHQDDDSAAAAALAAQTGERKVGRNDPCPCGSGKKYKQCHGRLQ
Chain of Chromo domain-containing protein 1 (Saccharomyces cerevisiae (strain ATCC 204508 / S288c) (Baker's yeast)) (P32657 whole entry, the tested form may be a part): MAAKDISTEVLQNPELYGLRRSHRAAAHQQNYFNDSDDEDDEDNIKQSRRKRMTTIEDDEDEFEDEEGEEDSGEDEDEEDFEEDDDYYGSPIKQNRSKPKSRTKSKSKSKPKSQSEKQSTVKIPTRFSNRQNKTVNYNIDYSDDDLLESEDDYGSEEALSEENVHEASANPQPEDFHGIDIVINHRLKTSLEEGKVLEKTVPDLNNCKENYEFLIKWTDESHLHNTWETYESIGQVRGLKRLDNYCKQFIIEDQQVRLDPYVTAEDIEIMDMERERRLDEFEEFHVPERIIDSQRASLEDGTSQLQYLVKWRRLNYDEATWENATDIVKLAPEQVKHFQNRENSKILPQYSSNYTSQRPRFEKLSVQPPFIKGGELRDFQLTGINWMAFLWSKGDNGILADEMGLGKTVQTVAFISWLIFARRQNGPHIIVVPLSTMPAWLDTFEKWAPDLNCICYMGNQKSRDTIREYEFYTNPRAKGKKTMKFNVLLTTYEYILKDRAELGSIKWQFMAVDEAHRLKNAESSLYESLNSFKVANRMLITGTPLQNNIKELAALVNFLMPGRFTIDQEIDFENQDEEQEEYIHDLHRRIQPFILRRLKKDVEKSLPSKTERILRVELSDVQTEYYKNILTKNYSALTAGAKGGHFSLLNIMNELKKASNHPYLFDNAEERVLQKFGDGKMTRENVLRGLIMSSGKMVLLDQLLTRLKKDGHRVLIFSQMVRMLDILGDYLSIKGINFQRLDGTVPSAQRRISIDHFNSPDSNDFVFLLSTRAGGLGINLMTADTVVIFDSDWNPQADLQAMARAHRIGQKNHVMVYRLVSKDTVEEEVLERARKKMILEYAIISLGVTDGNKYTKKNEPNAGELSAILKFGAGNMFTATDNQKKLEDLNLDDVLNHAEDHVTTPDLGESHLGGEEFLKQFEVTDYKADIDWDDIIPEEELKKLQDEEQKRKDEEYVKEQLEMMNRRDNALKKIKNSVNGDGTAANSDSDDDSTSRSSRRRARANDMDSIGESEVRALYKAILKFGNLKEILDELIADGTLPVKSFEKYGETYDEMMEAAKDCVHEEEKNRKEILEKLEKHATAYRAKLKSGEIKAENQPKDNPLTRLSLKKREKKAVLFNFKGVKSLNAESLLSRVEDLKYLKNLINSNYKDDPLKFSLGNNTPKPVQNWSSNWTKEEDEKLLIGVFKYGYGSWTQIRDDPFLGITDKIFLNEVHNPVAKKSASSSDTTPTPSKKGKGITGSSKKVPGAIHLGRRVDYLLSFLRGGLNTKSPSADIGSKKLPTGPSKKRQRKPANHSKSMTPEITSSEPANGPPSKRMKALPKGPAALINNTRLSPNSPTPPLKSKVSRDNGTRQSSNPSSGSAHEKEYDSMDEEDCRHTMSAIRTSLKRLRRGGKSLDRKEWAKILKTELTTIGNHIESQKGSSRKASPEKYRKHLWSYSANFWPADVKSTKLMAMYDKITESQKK

Regarding `CC(C)n1ccnc1C1CCCN(c2ccnc3ccccc23)C1` (stereo not given), the Percent Effect in assay [1] was -5.45%; in assay [2] it was 2.67%; in assay [3], 3.66%; in assay [4] it was 2%; with Trypanosoma cruzi, -0.487%; in assay [5], -1.04%. The Percent Effect in assay [6] is 1.57%; in the assay filed under Homo sapiens, 53.9%; in assay [7], 7.1%; in assay [8], 6.17%; in assay [9] it was -6.66%.

As for `O=C(NCc1ccccn1)Nc1cc(C(F)(F)F)c[nH]c1=O`, the Percent Effect was -6.27% in [1]; 5.41% in assay [2]; -7.01% in assay [3]; 23.6% in [4]; 4.74% in the assay on Trypanosoma cruzi; 4.25% in assay [5]. Moreover, the Percent Effect is 4.67% in assay [6]; 2.58% in the assay listed under Homo sapiens; 3.96% in assay [7]; 18.3% in [8]; -8.44% in [9].

As to `COCCn1ccc2cc(NC(C)=O)ccc21`, the Percent Effect in assay [1] is -8.18%; in assay [2], 23.7%; in [3], -9.22%; in assay [4], 7.23%; in the assay with Trypanosoma cruzi it was 1.46%; in assay [5] it was -9.47%. Further, the Percent Effect was 16.4% in assay [6]; -6.07% in the assay filed under Homo sapiens; 4.25% in assay [7]; 10.4% in [8]; -9.21% in assay [9].

As to `Cc1nc(N2CCCC2)nc2c1CN(C(C)C)CC2`, the Percent Effect was -5.79% in assay [1]; 21.3% in [2]; -1.49% in [3]; 4.47% in assay [4]; 3.28% in the assay with Trypanosoma cruzi; -51.8% in [5]. Moreover, the Percent Effect was 1.71% in [6]; -7.95% in the assay filed under Homo sapiens; 6.25% in assay [7]; 17.5% in [8]; -11.2% in assay [9].

Take `Cc1ccsc1CNc1cc(N2CCCC2CO)ncn1` (stereo not given): the Percent Effect in [1] is -9.04%; in assay [2], 11.4%; in assay [3], -19.2%; in assay [4] it was 6.66%; in the assay with Trypanosoma cruzi it was 1.33%; in assay [5] it was -1.07%. Besides, the Percent Effect in assay [6] is 8.23%; in the assay listed under Homo sapiens, 12.1%; in assay [7], 0%; in assay [8], 17.7%; in assay [9], -31%.

`Cc1noc2ncc(C(=O)N(CC3CCOC3)C3CC3)cc12` (stereo not given): the Percent Effect is -0.0275% in assay [1]; 7.89% in assay [2]; -3.99% in assay [3]; 3.92% in assay [4]; -9.59% with Trypanosoma cruzi; 3.45% in assay [5]. In addition, the Percent Effect is 7.69% in assay [6]; 24.4% in the assay listed under Homo sapiens; 0.49% in assay [7]; 4.88% in [8]; -5.66% in assay [9].

In the case of `CN(C)C(=O)CO[C@H]1CN(Cc2ccc(F)cc2)[C@@H]2CCCO[C@H]12`, the Percent Effect is -4.67% in [1]; 10.4% in assay [2]; 1.52% in assay [3]; 9.7% in [4]; 4.23% with Trypanosoma cruzi; 2.76% in assay [5]. Further, the Percent Effect in [6] was 15.3%; in the assay listed under Homo sapiens it was -1.14%; in assay [7] it was 5.38%; in [8], 11.1%; in [9], -1.79%.

`CCS(=O)(=O)c1ccc(N2CCC(NC(C)=O)CC2)cc1`: the Percent Effect was -5.48% in assay [1]; 2.67% in assay [2]; 0.562% in assay [3]; -0.234% in [4]; -3.21% in the assay with Trypanosoma cruzi; -1.04% in assay [5]. Moreover, the Percent Effect was 14.8% in [6]; 24.6% in the assay filed under Homo sapiens; 2.73% in assay [7]; 8.64% in [8]; -7.72% in assay [9].

For the molecule `COc1cc(C)nc(N2CCN(C(=O)c3ccc[nH]3)CC2)n1`, the Percent Effect in assay [1] was -5.18%; in [2] it was 10.8%; in assay [3] it was -2.76%; in [4] it was 14.9%; in the assay with Trypanosoma cruzi it was 3.68%; in [5] it was -5.21%. The Percent Effect is 4.14% in [6]; 17.1% in the assay filed under Homo sapiens; 1.48% in assay [7]; 6.17% in assay [8]; -10.1% in assay [9].

Take `Cc1ccc(CN2CCCC23CCN(S(=O)(=O)c2ccccc2)C3)o1` (stereo not given): the Percent Effect in assay [1] is -3.52%; in [2], 8.11%; in assay [3], 0.79%; in assay [4], -6.47%; in the assay with Trypanosoma cruzi it was 2.25%; in assay [5], 1.59%. The Percent Effect came to 18.6% in [6]; 6.15% in the assay listed under Homo sapiens; 9.73% in [7]; 17.9% in assay [8]; 2.48% in assay [9].

The values above are taken from ChEMBL document CHEMBL3988442, “University of Dundee, Small-Polar-MMV Screening Library” (2021).
